High-throughput results deposited in PubChem BioAssay by Broad Institute.
Tgondii IFNg – T. gondii growth inhibition with IFN-gamma, primary screen, cell-based | Toxoplasma gondii growth in IFN-gamma-treated host cells; hits give low values | 69,000 tested, 3.8% active | activity change, negative = inhibition, % (concentration not given with the values); in the data active = activity change below about -70%, passing the limit was not always enough;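 note: host cells are HeLa cells infected with Toxoplasma gondii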
Hits are given with their value; n = inactive; ! = not confirmed by another sample. The full list was thinned out, with hits kept by preference.

SMILES	Tgondii IFNg
COc1cccc(CN2CCC3(CCN(C(=O)c4ccoc4)C3)C2=O)c1 (configuration not stated)	n
CC(C)(C)CC(C)(C)c1ccc(O)c(-n2nc3ccccc3n2)c1	n
O=C1CCCN1CC1CN(CC2CCOC2)Cc2nccn2C1 (configuration not stated)	n
Cc1ccc(CC2(O)CC(C)N(C)CC2C)cc1 (configuration not stated)	n
CCOc1ccc(-c2nc3c(s2)CN(C(=O)Nc2ccccc2CC)CC3)cc1	n
COc1ccc(CNC(=O)C[C@@H]2C=C[C@@H](NC(=O)c3cccc(F)c3)[C@@H](CO)O2)cc1	n
CC(C)C(=O)c1cc2c(s1)CCN2S(C)(=O)=O	-84.6
Cn1cc(C(CNC(=O)Nc2ccccc2Cl)c2cccnc2)c2ccccc21 (configuration not stated)	n
FC(F)(F)c1ccc(-c2noc(/C=C/c3ccccc3)n2)cc1	n
C[C@@H]1CN([C@H](C)CO)C(=O)c2ccccc2-c2ccccc2CO[C@H]1CN(C)C(=O)Nc1cccc(C(F)(F)F)c1	n
CCOc1ccccc1NC(=O)C(=O)NCCc1csc(-c2ccc(Cl)cc2)n1	n
N#Cc1ccccc1NC(=O)C(=O)NCCc1csc(-c2cccc(F)c2)n1	n
CS(=O)(=O)N1CCC2(COCc3cnc(N4CCOCC4)nc32)C1 (configuration not stated)	n
CC(C)N1CCNC(=O)C1CC(=O)N(C)Cc1nc2ccccc2[nH]1 (configuration not stated)	n
Cn1cc(-c2cnc(-c3ccccc3)nc2)cc1C(=O)Cc1ccccn1	n
O=C(Cc1ccccc1)Nc1nccs1	n
N#CCNC(=O)c1ccc(-c2ccnc(Nc3ccc(N4CCOCC4)cc3)n2)cc1	-80
CCOc1ccccc1Nc1nc(-c2nnc(-c3ccccc3)o2)nc2ccccc12	n
CSc1sc(NC(=O)Nc2ccc(Cl)cc2)cc1S(=O)(=O)C(C)C	-84
COc1ccc(-n2nnc(C(C)=O)c2NCc2ccco2)cc1	n
CCOC(=O)c1c(NC(=O)C2CC(=O)OC23CCCCC3)sc2c1CC(C)(C)OC2 (configuration not stated)	-96
CC1CCC(C2OC3CC4C5CCC6CC(O)CCC6(C)C5=CCC4(C)C3C2C)OC1 (configuration not stated)	n
O=C(CN1N=C(c2ccccc2)Cn2c(cc3sccc32)C1=O)NC1CCC1	n
c1ccc2c(c1)CCCN2c1nc(N2CCCC2)nc(N2CCOCC2)n1	n
COc1ccc(NC(=O)N2C[C@H]3[C@@H](c4ccccc42)[C@H](CO)N3Cc2ccccn2)cc1	n
SMILES	Tgondii IFNg
CC1CCCC(N2CCN(Cc3ccco3)CC2)C1 (configuration not stated)	n
CS(=O)(=O)N1C[C@H](NC(=O)c2cnccn2)[C@H]2OCCC[C@H]21	n
COC(=O)c1sccc1S(=O)(=O)NC1CCS(=O)(=O)C1 (configuration not stated)	n
CCOc1ccc(-c2nc(CN(C)S(=O)(=O)CC)c(C)o2)cc1	n
Cc1nn(-c2cc(N(C)C)ncn2)c(C)c1CCC(=O)NC1CCCCC1	n
CCOc1ccc(NC(=O)NCC(c2cccnc2)c2cn(CC)c3ccccc23)cc1 (configuration not stated)	n
O=C(c1ccn[nH]1)N1CC[C@H]2CN(Cc3ccc(Cl)cc3)S(=O)(=O)[C@@H]2CC1	-73
COc1ccc(S(=O)(=O)Nc2ccc3c(c2)C(=O)N([C@@H](C)CO)C[C@@H](C)[C@H](CN(C)C(=O)Nc2c(C)noc2C)OCCCC[C@H](C)O3)cc1	n
COc1ncc(C(=O)Nc2ccc(N3CCCC3)c(F)c2)cn1	n
COc1ccc2c3c([nH]c2c1)[C@H](CO)NCC31CCN(C(=O)Cc2cccnc2)CC1	n
Cc1nccc(N2CCC(Cc3cccc(C(=O)O)c3)CC2)n1	n
CCN1C(=O)CCc2cc(C(=O)N3CCCCC3)ccc21	n
COc1ccc(S(=O)(=O)N(C)C[C@@H]2Oc3c(NC(=O)c4nc5ccccc5s4)cccc3C(=O)N([C@H](C)CO)C[C@@H]2C)cc1	n
Cc1ccc2[nH]c3c(=O)n(CCc4cnc[nH]4)cnc3c2c1	n
CN1CCN(C(=O)C[C@H]2CC[C@H]3[C@@H](COC[C@H](O)CN3C(=O)c3ccccc3F)O2)CC1	n
Cc1ccc(CN(Cc2ccc3c(c2)OCO3)Cc2cnc(C)[nH]2)cc1	n
COc1ccc(-c2cc(N)nc3[nH]ccc23)cc1C	-78
Cc1c(C(=O)N2CCCC3(CN(C)C(=O)O3)C2)[nH]c2ccc(F)cc12 (configuration not stated)	n
O=C(NCc1csc(C2CCN(C(=O)c3cc(F)ccc3F)CC2)n1)C1CC1	n
O=c1[nH]nc(Sc2nc(-c3cccs3)ns2)n1-c1ccc(Cl)cc1	n
COc1ccc(C(=O)NCCc2sc(-c3ccc(F)cc3)nc2C)c(OC)c1	-87
CC1(C)CCc2cc(S(=O)(=O)N(Cc3ccccn3)Cc3ccccn3)ccc2O1	n
Cc1ccc(C)c(C(=O)Nc2ccc(-c3nc(Cn4nc(C)cc4C)c(C)o3)cc2)c1	-75
